# Compound activity as filed in PubChem BioAssay.
# HP1b binding inh – HTS for Inhibitors of HP1-beta Chromodomain Interactions with Methylated Histone Tails. AlphaScreen HP1-beta / biotin-H3K9me3 peptide binding. Potency, µM (titrated, usually from 114 µM), inactives show at the top dose activity change, negative = inhibition, hits mostly inhibitors. 390,000 compounds, 0.56% hits. AID 540317, 2011; further: potency means the concentration at half of the fitted maximal effect; nearly all actives have a fitted effect of over 70% in size
#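 Compound inhibition of the preformed complex between 50 nM HP1-beta and 50 nM biotinylated H3K9me3 peptide was read by AlphaScreen. Buffer was PBS pH 7.4 with 0.01% Tween-20. Incubations ran 30 min at room temperature, with 10 ug/mL donor/acceptor beads.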
# BAZ2B inh – qHTS Assay for Inhibitors of BAZ2B. Bromodomain adjacent to zinc finger domain protein 2B (Homo sapiens), Q9UIF8. Potency, µM (titrated, usually from 114 µM), without a hit: top-dose activity change, negative = inhibition, most hits filed as inhibitors. 360,000 compounds, 4.4% hits. AlphaScreen BAZ2B-H3K14Ac peptide displacement; further: potency means the concentration at half of the fitted maximal effect; on the % scale 0 is the no-effect control and ±100 the full control effect; nearly all actives have a fitted effect of over 60% in size
#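 Protein-peptide AlphaScreen: BAZ2B 50 nM, b-H3K14Ac 50 nM, 1x PBS pH 7.4 + 0.01% Tween-20. Preincubation 30 min RT; cpd 30 min RT (top 110 uM); beads 20 min RT, light-protected.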
# JMJD2A Tudor – qHTS Assay for Inhibitors of JMJD2A-Tudor Domain; Lysine-specific demethylase 4A (Homo sapiens), O75164; Potency, µM (titrated, usually from 114 µM), for inactives: at the highest dose activity change, negative = inhibition, usual class: inhibitors; AlphaScreen JMJD2A-Tudor / H3K4me3 peptide binding; 390,000 compounds, 4.4% hits; AID 504339, 2011; further: potency means the concentration at half of the fitted maximal effect; on the % scale 0 is the no-effect control and ±100 the full control effect; nearly all actives have a fitted effect of over 50% in size
# PLK1 PBD block – qHTS for Inhibitors of PLK1-PDB (polo-like kinase 1 - polo-box domain): Primary Screen. Serine/threonine-protein kinase PLK1 (Homo sapiens), P53350. Plk1 PBD binding of FITC phosphopeptide, fluorescence polarization. Potency, µM, for the others: max response, negative = inhibition, hits mostly inhibitors. 360,000 compounds, 2.8% hits; further: potency means the concentration at half of the fitted maximal effect; series mostly up to about 57 µM; on the % scale 0 is the no-effect control and ±100 the full control effect; nearly all actives have a fitted effect of over 65% in size
# PI5P4Ka inh – qHTS for Inhibitors of phosphatidylinositol 5-phosphate 4-kinase (PI5P4K) | PI5P4Kalpha enzyme, ADP-Glo luminescence, 60 min; stronger effect = lower value | Phosphatidylinositol 5-phosphate 4-kinase type-2 alpha (Homo sapiens), P48426 | max response, % | 330,000 compounds, 1.2% hits; active means max response of -50% or lower; inconclusive means between -30% and -50%; inactive means -30% or higher; further: value at the top dose of about 77 µM; on the % scale 0 is the no-effect control and ±100 the full control effect
# Target sequence (P48426 whole entry, looked up): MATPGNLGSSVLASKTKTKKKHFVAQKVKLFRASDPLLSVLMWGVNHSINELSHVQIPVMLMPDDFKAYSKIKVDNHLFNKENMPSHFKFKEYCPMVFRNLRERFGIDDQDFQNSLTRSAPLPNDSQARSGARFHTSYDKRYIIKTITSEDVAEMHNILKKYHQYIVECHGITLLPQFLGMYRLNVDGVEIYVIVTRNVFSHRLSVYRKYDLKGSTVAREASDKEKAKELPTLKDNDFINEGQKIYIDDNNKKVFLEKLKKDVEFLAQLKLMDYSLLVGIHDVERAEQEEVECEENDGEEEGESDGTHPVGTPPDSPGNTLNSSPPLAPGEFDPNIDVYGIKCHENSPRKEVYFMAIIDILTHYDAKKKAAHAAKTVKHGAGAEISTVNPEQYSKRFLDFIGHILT
#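 ADP-Glo luminescence end-point after a 60 min room-temperature kinase reaction. PI5P4Kalpha and substrate in HEPES pH 7.4 buffer with EGTA, 0.1% CHAPS and 5% DMSO; ATP at 5 microM final.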
# G9a inh-1 – qHTS Assay for Inhibitors of Histone Lysine Methyltransferase G9a | Potency, µM (top dose mostly 102 µM), for inactives: at the highest dose activity, negative = inhibition, hits mostly inhibitors | Histone-lysine N-methyltransferase EHMT2 (Homo sapiens), Q96KQ7 | 350,000 compounds, 8.8% hits | G9a H3K9 monomethylation, AlphaScreen, 2 h; further: potency means the concentration at half of the fitted maximal effect; on the % scale 0 is the no-effect control and ±100 the full control effect; nearly all actives have a fitted effect of over 75% in size
#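 G9a (20 nM) was preincubated 15 min with compound, then reacted 2 h at room temperature with 500 nM biotin-H3K9 peptide and 20 µM SAM. Monomethyl-H3K9 detected by AlphaScreen using anti-H3K9me1 antibody.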
# G9a inh-2 – qHTS Assay for Inhibitors of Histone Lysine Methyltransferase G9a: Hit Confirmation; shares compounds with JMJD2A Tudor; Potency, µM, usual class: inhibitors; 370 compounds, 89% hits; AID 588344, 2011; G9a H3K9 monomethylation, AlphaScreen, 2 h; further: potency means the concentration at half of the fitted maximal effect; nearly all actives have a fitted effect of over 65% in size
# Starred values were filed as active, the others as inactive; ? = inconclusive; / = no result given; [ ] = dose if it differs, or a comment. Most compounds without a hit are left out; they make up all but 12% or so of the library. Unless noted, the call rests on the fitted dose curve; in most records, active means well fitted curve in the direction sought with a large enough effect; inconclusive means small, poorly fitted or top-dose-only effect, or another doubt; inactive means no such curve, though single readings can be large; an effect the other way counts as inactive or inconclusive.
SMILES,HP1b binding inh,BAZ2B inh,JMJD2A Tudor,PLK1 PBD block,PI5P4Ka inh,G9a inh-1,G9a inh-2
COCCN(C(=O)c1cc2c(s1)CCCCC2)c1c(N)n(CC(C)C)c(=O)[nH]c1=O,52%,38%,-12%,-6%,-3,1%[59 µM],/
CCN(Cc1ccncc1)Cc1c(O)ccc2ccccc12,?,-29%,79µM*,2.7µM*,-1,1.4µM*,0.36*
COCCn1nnnc1C(c1ccc(O)c(OC)c1)N1CCc2ccccc2C1 (configuration not stated),?,?,?,-18%,-11,?,0.71*
Clc1ccc(N2CCN(Cc3nnc(-c4ccc5c(c4)OCO5)o3)CC2)cc1,31%,-16%,1%,/,/,-1%[59 µM],/
O=C(Nc1ccc(Cl)cc1)Nc1ccc(N2CCOCC2)cc1,33%,8%,-6%,-7%,5,-49%[12.7 µM],/
O=C1C2C3C=CC(C3)C2C(=O)N1c1ccccc1 (configuration not stated),32%,0%,8%,-5%,/,12%[12.7 µM],/
CCN1CCOC(=O)C1CC(=O)Nc1cc(Cl)ccc1C (configuration not stated),16%,-22%,-15%,/,/,0.71µM*,6.3*
COc1ccc(OC)c(NC(=O)c2c(NCc3ccc(C)o3)sc3c2CCCCC3)c1,?,-37%,35µM*,/,/,1.6µM*,5.1*
COC(=O)N1CCC2(CCN(Cc3nccs3)CC2)CC1,/,/,/,/,/,-10%[12.7 µM],/
CC1CN(Cc2c(O)ccc3c2oc(=O)c2ccccc23)CC(C)O1 (configuration not stated),?,4µM*,10µM*,-10%,-5,0.45µM*,0.28*
C[C@H](C(=O)OCO/N=[N+](\[O-])N1CCCC1)c1cccc2ccccc12,5%,/,-28%,/,/,/,/
COc1cc(OC)cc(C(=O)NC2CCSc3ccccc32)c1 (configuration not stated),23%,-13%,-29%,-13%,4,?,/
CCS(=O)(=O)N1CCN(Cc2ccccc2OC)CC1,?,22µM*,3.2µM*,2%,/,2.5µM*,?
COc1ccccc1NC(=O)c1c(NCc2ccc(C)o2)sc2c1CCCCC2,?,?,45µM*,/,/,1.3µM*,3.6*
O=C1C2C3C=CC(CO)(O3)C2C(=O)N1c1ccccc1-c1ccccc1 (configuration not stated),?,9%,18µM*,7.5µM*,/,0.32µM*,0.22*
Cc1ccc(F)cc1NC(=O)CSc1ncccn1,52%,/,-8%,2%,0,8%,/
CCN(CC)c1ccc(NC(=O)c2cnn3c(C(F)F)cc(-c4ccccc4)nc23)cc1,?,2.5µM*,8.9µM*,/,/,2µM*,4.6*
CCCCn1nc(C(=O)NC2CCCCCC2)c2ccccc2c1=O,48%,/,-11%,6%,0,/,/
COc1ccc(-c2nnc(SCc3cc(=O)c4cc(C)cc(C)c4[nH]3)n2C)cc1,14%[57 µM],5%,-14%,/,/,0%[59 µM],/
